Results published in PubChem BioAssay AID2278 (National Center for Advancing Translational Sciences (NCATS), 2010).
Records with an inconclusive call do not appear. Unmarked numbers belong to inactive results. The source made the active and inactive calls. The call rests on the fitted dose curve; in most records, active means well fitted curve in the direction sought with a large enough effect; inconclusive means small, poorly fitted or top-dose-only effect, or another doubt; inactive means no such curve, though single readings can be large or run the other way.

Each compound was assayed against Group 10 secretory phospholipase A2 (Mus musculus) (UniProt Q9QXX3) (assay: Secondary Assay for Inhibitors of Ubiquitin-specific Protease USP2a: PLA2 Counterscreen). Conditions: purified murine PLA2, NBD C6-HPC fluorescence; series mostly up to 57.5 µM; activity change, negative = inhibition: at the top concentration.
Chain of Group 10 secretory phospholipase A2 (Mus musculus) (Q9QXX3 whole entry, looked up): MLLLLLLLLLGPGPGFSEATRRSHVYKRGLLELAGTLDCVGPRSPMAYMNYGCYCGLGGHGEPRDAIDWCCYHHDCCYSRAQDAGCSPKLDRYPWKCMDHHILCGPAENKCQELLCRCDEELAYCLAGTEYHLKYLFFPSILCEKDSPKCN
Excerpt: NIH Molecular Libraries Screening Centers Network [MLSCN] NIH Chemical Genomics Center [NCGC] MLSCN Grant: XO1-MH079852-01 PI Name: Nicholson, Ben. Progenra Inc, Malvern, PA NCGC Assay Overview: Homeostasis of cellular proteins is maintained through a combination of synthesis and degradation. The pathway that accounts for the majority of protein degradation is the ubiquitin-proteasomal pathway. Ubiquitin (Ub) is highly conserved in all cells and the generation of a multi-Ub chain typically targets proteins for degradation by the proteasome. However, ubiquitination is highly reversible and dynamic. Deubiquitination, the reverse process, is catalyzed through the action of enzymes referred to as isopeptidases or deubiquitinating enzymes (DUBs). This group of enzymes is collectively responsible for maintaining adequate pools of free ubiquitin and regulating the ubiquitination status of cellular proteins. The class of DUBs referred to as the ubiquitin-specific proteases (USP) family functions endoproteolytically to cleave Ub chains from a wide range of protein substrates. USP2a deubiquitinates fatty acid synthase (FASN) which has recently been identified as an emerging oncology target. To identify inhibitors of USP2a a cell-free assay was employed. This is assay is a counterscreen used for the for the USP2a-PLA2 coupled assay. In this assay the murine PLA2 reporter enzyme is screened alone using NBD C6-HPC (Invitrogen) as a fluorogenic substrate.
NCGC Assay Protocol Summary: The assay buffer, prepared fresh at the day of the assay, contains 20mM Tris-HCl pH 8.0, 2mM CaCl2, 2mM beta-mercaptoethanol, 0.1% DMSO. 3ul of 10nM (5nM final) free PLA2, which is stored on ice, is dispensed into a medium-binding black solid Kalypsys 1,536 well plate using the Aurora BioRaptr. The assay plate is then pinned with 23nL compound with the Kalypsys pintool. The controls were pinned as follows: row 31 2M NEM and row 32 DMSO. Subsequently, 3uL 40uM (20uM final) NBD C6-HPC (stored on ice and protected from light) were dispensed into the plate using the BioRaptr dispenser. Plates were read immediately on an Envision (Perkin Elmer) plate reader using wavelengths of Ex 460nm /Em 535nm. Then, the assay plates were incubated for 2.5 hours and read again on the Envision using the same settings. Data were normalized to the to AC100 inhibition (NEM). Concentration-response curves were fitted to the normalized data and the concentration-response curves were then classified based on curve quality (r2), response magnitude and degree of measured activity. The time zero reading was used to flag fluorescence artifacts. Keywords: ubiquitination, deubiquitination, proteases, profluorescent, MLSMR, MLSCN, NIH Roadmap, qHTS, NCGC
In the case of `Cc1nn(C(=O)c2cccc([N+](=O)[O-])c2C)c(C)c1S(=O)(=O)N1CCCCCC1`, the “activity change, negative = inhibition” value is reported as -15.4%. With `CCC(=O)C1=C(c2ccc(OC)c(OC)c2)N(C(=O)CC)n2c(CC)nnc2S1` the “activity change, negative = inhibition” value was 9.52%. With `COc1ccc(Cl)cc1NC(=O)CSc1nc(=O)[nH]c2c1CCC2` the “activity change, negative = inhibition” value was 8.64%. `CCCCCC(=O)N1c2ccccc2C(C)(c2ccccc2)CC1(C)C` (stereo not given) was tested, and the “activity change, negative = inhibition” value was -32.1%. With `Cc1nnc(SCC(=O)NCc2ccccc2F)c2nn(-c3ccc(Cl)cc3)c(C)c12` the “activity change, negative = inhibition” value was 6.11%. For `Cc1cc(C)cc(NC(=O)c2sc3nc4n(c(=O)c3c2C)N=C(c2ccccc2)CS4)c1`, the Potency was 20 µM (active). `CCOc1ccc(C2=C(C(C)=O)Sc3nnc(C)n3N2C(C)=O)cc1` was tested, and the “activity change, negative = inhibition” value was 9.3%. `O=C(CSc1nc2ccsc2c(=O)n1-c1ccc(Br)cc1)NCc1ccccc1` was tested, and the “activity change, negative = inhibition” value was -5.48%. For `Cc1ccc2scc(N3CCN(c4cccc(C(F)(F)F)c4)CC3)c(=O)c2c1`, the “activity change, negative = inhibition” value was 5%. `CCc1cccc(NC(=O)CSc2ncccc2C(=O)Oc2ccccc2Cl)c1` was tested, and the “activity change, negative = inhibition” value was -4.88%. With `O=C(CCS(=O)(=O)c1ccccc1)N(Cc1cccnc1)c1nc2c(Cl)cccc2s1` the “activity change, negative = inhibition” value was 8.8%. For `Cc1ccc(-n2nc3c(=O)n(CCCC(=O)NCCc4ccccc4Cl)nc(C)c3c2C)cc1`, the “activity change, negative = inhibition” value was -24%. For `COc1ccc(C2=CC(c3cccc(C)c3)n3nnnc3N2)cc1` (stereo not given), the “activity change, negative = inhibition” value was -30.1%. In the case of `CCOC(=O)C1CCCN(c2c(C(=O)c3ccc(C)cc3)cnc3ccc(OCC)cc23)C1` (stereo not given), the “activity change, negative = inhibition” value is reported as -35.2%. With `COc1cc(C2C(C(=O)Nc3ccccc3C)=C(C)Nc3nc(SCc4cc(C)ccc4C)nn32)ccc1O` (stereo not given) the “activity change, negative = inhibition” value was 15.6%. With `CCc1ccc(C(=O)c2c(N)c(-c3nc(-c4ccc5c(c4)OCO5)cs3)c3ccccn23)cc1` the “activity change, negative = inhibition” value was -25.3%. `Oc1c(C(Nc2ccccn2)c2ccccc2F)ccc2cccnc12` (stereo not given) was tested, and the “activity change, negative = inhibition” value was 8.56%. With `COc1ccc2c(c1)c1c(c(=O)n(-c3ccc(OC)c(OC)c3)c(=O)n1Cc1ccccc1C)n2C` the “activity change, negative = inhibition” value was -27.4%. In the case of `Cc1c(C(=O)N(C)C)sc2c1c(=O)n(-c1ccc(Cl)c(Cl)c1)c(=O)n2CC(=O)Nc1ccc(Br)cc1F`, the “activity change, negative = inhibition” value is reported as -22.1%. For `O=c1c(O)c(-c2cc(O)c(O)c(O)c2)oc2cc(O)cc(O)c12`, the “activity change, negative = inhibition” value was 11.3%. `O=C(CSc1nc(=O)n(Cc2ccccn2)c2c1CCC2)Nc1ccccc1` was tested, and the “activity change, negative = inhibition” value was 13%. With `CCC(C)NC(=O)CSc1nc2cc3c(cc2c(=O)n1Cc1ccc(C(=O)NCCc2ccc(OC)c(OC)c2)cc1)OCO3` (stereo not given) the “activity change, negative = inhibition” value was 1.89%. In the case of `Cc1cc(C)c2nc(N(Cc3cccnc3)C(=O)CCS(=O)(=O)c3ccccc3)sc2c1`, the “activity change, negative = inhibition” value is reported as 6.88%. In the case of `COc1ccc(C2C=C(c3ccc(Br)cc3)Nc3nnnn32)c(OC)c1` (stereo not given), the “activity change, negative = inhibition” value is reported as 6.25%. With `CCCCn1c(SCC(=O)NCCCOC)nc2c(sc3ccccc32)c1=O` the “activity change, negative = inhibition” value was 4.02%. For `CCCc1cc(=O)oc2c3c(ccc12)OCN(Cc1ccc(OC)cc1)C3`, the “activity change, negative = inhibition” value was -28.7%. With `Cc1ccc([C@H]2Nc3ccc(S(=O)(=O)Nc4cccc(Cl)c4C)cc3[C@H]3C=CC[C@H]32)cc1` the “activity change, negative = inhibition” value was -20.1%. With `CC(=O)Nc1ccc(NC(=O)Cn2nc(C(=O)Nc3ccc(C)cc3)ccc2=O)cc1` the “activity change, negative = inhibition” value was 9.94%. In the case of `COC(=O)c1c(NC(=O)CS(=O)(=O)c2ccc(C)cc2)sc2c1CCCCC2`, the “activity change, negative = inhibition” value is reported as 8.66%. With `COc1ccc(C(=O)/C=C/c2cn(CC(O)CN(CC(C)C)CC(C)C)c3ccccc23)cc1OC` (stereo not given) the “activity change, negative = inhibition” value was -33.5%.
